Rows were chosen to be rich in hits. Some 10% of all compounds tested hit in one or more screens of this group.
BAZ2B block: BAZ2B (human) inhibition; AlphaScreen BAZ2B-H3K14Ac peptide displacement; Potency, µM (titrated, usually from 114 µM), without a hit: at the highest dose activity change, negative = inhibition, usual class: inhibitors; 360,000 tested, 4.4% active; further: potency means the concentration at half of the fitted maximal effect; on the % scale 0 is the no-effect control and ±100 the full control effect; nearly all actives have a fitted effect of over 60% in size
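BAZ2B 50 nM plus b-H3(5-23)K14Ac 50 nM, PBS pH 7.4/0.01% Tween-20, 30 min RT; compound added (max 110 uM), 30 min RT; streptavidin donor/Ni-chelate acceptor beads 10 ug/mL final, 20 min dark; AlphaScreen read.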
HP1b binding inh: inhibitors of HP1-beta chromodomain binding to methylated histone tails; P83916; AlphaScreen HP1-beta / biotin-H3K9me3 peptide binding; Potency, µM (series often up to 114 µM), for inactives: at the top dose activity change, negative = inhibition, usual class: inhibitors; 390,000 tested, 0.56% active; AID 540317; further: potency means the concentration at half of the fitted maximal effect; nearly all actives have a fitted effect of over 70% in size
Target sequence (P83916 whole entry, looked up): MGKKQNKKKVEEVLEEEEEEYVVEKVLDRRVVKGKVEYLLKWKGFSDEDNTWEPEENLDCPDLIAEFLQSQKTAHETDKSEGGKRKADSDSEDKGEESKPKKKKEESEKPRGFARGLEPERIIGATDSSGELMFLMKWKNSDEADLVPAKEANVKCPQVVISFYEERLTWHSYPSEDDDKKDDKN
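HP1-beta protein (50 nM final) preincubated 30 min at room temperature with biotinylated H3(1-18)K9me3 peptide (50 nM) in PBS pH 7.4, 0.01% Tween-20, then compound added for 30 min. AlphaScreen streptavidin donor/nickel chelate acceptor beads (10 ug/mL final), 30 min dark, luminescence read.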
CtBP-E1A inh: blocks the CtBP interaction with E1A; AlphaScreen GST-E1A/His-CtBP binding, 1536-well; stronger effect = lower value; activity change, % (concentration not given with the values); 340,000 tested, 0.49% active; AID 651724; in the data active means activity change below about -65%; inconclusive means mostly about -30% to -63%; further: on the % scale 0 is the no-effect control and ±100 the full control effect
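Steps: dispense buffer (Tris pH 8.0, NaCl 300 mM, TCEP 1 mM, BSA, Tween 20); add 5X protein mix (GST-E1A, His-CtBP, 125 nM each); pin 23 nL compound; 2 h at 37 °C, dark; add 5X beads (50 ug/mL); 1 h; read.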
JMJD2A Tudor: blocks the human JMJD2A Tudor domain | O75164 | AlphaScreen JMJD2A-Tudor / H3K4me3 peptide binding | Potency, µM (top dose mostly 114 µM), inactives show at the highest dose activity change, negative = inhibition, most hits filed as inhibitors | 390,000 tested, 4.4% active | AID 504339; further: potency means the concentration at half of the fitted maximal effect; on the % scale 0 is the no-effect control and ±100 the full control effect; nearly all actives have a fitted effect of over 50% in size
Six1-Eya2 blk: Six1/Eya2 interaction inhibition; Q15475+O00167; AlphaScreen GST-Six1/His-Eya2 binding, biochemical; stronger effect = lower value; activity change, % (test concentration not listed); 360,000 tested, 0.56% active; in the data active means activity change below about -65%; inconclusive means mostly about -30% to -63%; further: on the % scale 0 is the no-effect control and ±100 the full control effect
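Six1/Eya2 binding was read as AlphaScreen signal after compounds were pinned into GST-Six1 plus His-tagged Eya2 (5X stock 250/500 nM) in pH 8.0 Tris/NaCl/TCEP buffer, beads added, then incubated 1 h, 37 C, dark.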
G9a block: blocks human histone lysine methyltransferase G9a. 350,000 tested, 8.8% active. AID 504332. Potency, µM (series often up to 102 µM), inactives show at the top dose activity, negative = inhibition, usual class: inhibitors. G9a H3K9 monomethylation, AlphaScreen, 2 h. Q96KQ7; further: potency means the concentration at half of the fitted maximal effect; on the % scale 0 is the no-effect control and ±100 the full control effect; nearly all actives have a fitted effect of over 75% in size
Target sequence (Q96KQ7 913-1193 limits assumed): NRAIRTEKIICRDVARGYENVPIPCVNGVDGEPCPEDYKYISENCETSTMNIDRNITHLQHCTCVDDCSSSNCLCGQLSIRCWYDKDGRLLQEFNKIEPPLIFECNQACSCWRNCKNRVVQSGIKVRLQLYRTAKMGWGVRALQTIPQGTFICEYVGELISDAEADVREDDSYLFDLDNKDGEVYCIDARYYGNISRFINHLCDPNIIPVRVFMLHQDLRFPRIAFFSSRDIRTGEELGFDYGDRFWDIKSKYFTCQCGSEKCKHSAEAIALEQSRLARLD
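AlphaScreen detection with an anti-monomethyl H3K9 antibody quantified product after a 2 h room-temperature reaction containing 500 nM biotinylated H3K9 peptide, 20 µM SAM and 20 nM enzyme, which had been preincubated 15 min with compound.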
Numbers without * were called inactive; [ ] = dose if it differs, or a comment. Unless noted, the call rests on the fitted dose curve; in most records, active means well fitted inhibition curve with a large enough effect; inconclusive means small, poorly fitted or top-dose-only effect; inactive means no such curve, though single readings can be large or run the other way.

Results for Cc1nn(-c2ccccc2)c(C)c1/C=N/Nc1nc2ccccc2[nH]1 ?
BAZ2B block: inconclusive; HP1b binding inh: inconclusive; CtBP-E1A inh: -27.5; JMJD2A Tudor: 56.2µM*; Six1-Eya2 blk: -19.8; G9a block: inconclusive

Results for CC(C)(C)NCc1cc(Br)ccc1OCc1cccs1 ?
BAZ2B block: -1.2%; HP1b binding inh: 6.4%; CtBP-E1A inh: 12.6; JMJD2A Tudor: -18.9%; Six1-Eya2 blk: 2.3; G9a block: 17.8µM*

Results for CCOc1ccccc1C(=O)Nc1nn[nH]n1 ?
BAZ2B block: 50.1µM*; HP1b binding inh: inconclusive; CtBP-E1A inh: -1.4; JMJD2A Tudor: 56.2µM*; Six1-Eya2 blk: -11.9; G9a block: 25.1µM*

How did NNC(=O)c1ccc2c(c1)S(=O)(=O)NNC2=O do in these assays?
BAZ2B block: -31.8%; HP1b binding inh: 76.5%; CtBP-E1A inh: 11.2; JMJD2A Tudor: 28.2µM*; Six1-Eya2 blk: 5.1; G9a block: 11.2µM*

What do the screens show for `O=C(NNC1=NCCC1)C1CC1`?
BAZ2B block: inconclusive; HP1b binding inh: -17.9%; CtBP-E1A inh: -2.0; JMJD2A Tudor: -35.1%[57.1 µM]; Six1-Eya2 blk: -2.6; G9a block: 12.6µM*

What do the screens show for `Cc1ccc(NC(=S)Nc2cccc3ccccc23)cc1`?
BAZ2B block: inconclusive; HP1b binding inh: -6.9%; CtBP-E1A inh: -11.7; JMJD2A Tudor: -26.9%; Six1-Eya2 blk: -10.1

What do the screens show for `COc1cc(CN2CCCCCC2)cc(OC)c1OC`?
BAZ2B block: inconclusive; HP1b binding inh: inconclusive; CtBP-E1A inh: 8.0; JMJD2A Tudor: 5.01µM*; Six1-Eya2 blk: 13.2; G9a block: 31.6µM*

Results for CCN(CC)c1ccc(/C=N/NC(=O)C(O)(c2ccccc2)c2ccccc2)o1 ?
BAZ2B block: -8.1%; G9a block: 28.2µM*

How did CCOC(=O)c1cnc(NCc2ccc(Cl)cc2)c2ccccc12 do in these assays?
BAZ2B block: 114.7%; HP1b binding inh: 90.3%[57 µM]; JMJD2A Tudor: 116.9%; G9a block: 68.3%[59 µM]

What do the screens show for `COc1cccc(-c2nn(C)c3sc(C(=O)N4CCN(c5cccc(C)c5)C(C)C4)cc23)c1` (stereo unspecified)?
HP1b binding inh: 5.6%; JMJD2A Tudor: inconclusive; G9a block: inconclusive

How did C=CCN1CCN(C(=O)CSc2ccccc2)CC1 do in these assays?
BAZ2B block: -18.2%; HP1b binding inh: 22.5%; JMJD2A Tudor: -4.0%; Six1-Eya2 blk: 9.4; G9a block: 30.8%

What do the screens show for `CC(=O)c1ccc(NC(=O)c2cc(S(=O)(=O)N3CCOCC3)ccc2C)cc1`?
BAZ2B block: -8.2%; HP1b binding inh: 21.7%; CtBP-E1A inh: -0.3; JMJD2A Tudor: -12.1%; Six1-Eya2 blk: 9.1; G9a block: 10.0%

How did CCN(CC(=O)NCc1cccs1)S(=O)(=O)c1c(F)cccc1F do in these assays?
BAZ2B block: 3.1%; HP1b binding inh: 42.6%; JMJD2A Tudor: -7.5%; Six1-Eya2 blk: 5.1; G9a block: 19.1%[12.7 µM]

What do the screens show for `CC(=O)NCCCC(=O)NNC1CC(=O)N(c2cccc(Cl)c2)C1=O` (stereo unspecified)?
BAZ2B block: -5.1%; HP1b binding inh: -23.9%; CtBP-E1A inh: 7.2; JMJD2A Tudor: -16.4%; Six1-Eya2 blk: 0.7; G9a block: 5.62µM*

Results for CCCS(=O)(=O)c1c(S(=O)(=O)CCC)c2c(N)cccn2c1C(=O)c1ccc(F)cc1 ?
BAZ2B block: inconclusive; HP1b binding inh: 22.8%; CtBP-E1A inh: -5.0; JMJD2A Tudor: inconclusive; Six1-Eya2 blk: -10.1; G9a block: inconclusive

Results for CN(C)/C=C(\C#N)S(=O)(=O)c1ccccc1 ?
BAZ2B block: -25.4%; HP1b binding inh: 29.8%; JMJD2A Tudor: -16.3%; Six1-Eya2 blk: 4.5; G9a block: -5.8%

How did COc1ccc(C2/C=C\C(c3ccc(OC)cc3)N(Cc3ccc(F)cc3)C(=O)C(=O)N2Cc2ccc(F)cc2)cc1 (stereo unspecified) do in these assays?
G9a block: 5.6%[59 µM]

Assay outcomes deposited in PubChem BioAssay by National Center for Advancing Translational Sciences (NCATS).
